Measurements as given in PubChem BioAssay (NCI).
About 83,000 compounds went through this panel and 20% of them were active in at least one assay; those are over-represented in the sample as a whole.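 Interpretation: 100, growth as untreated; towards 0, rising growth inhibition; 0, no net growth; 0 to -100, cell death. Compounds scoring below 10 were considered active.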 Calls of active or inactive are those of the source.

Experiments:
Assay in all cases: NCI-60 one-dose screen, 48 h (100 = growth as untreated, 0 = no growth, -100 = all killed)
Conditions in all cases: 10 µM unless noted
[1] = system: NCI-H23 lung
[2] = system: NCI-H226 lung
[3] = system: NCI-H322M lung
[4] = system: HOP-62 NSCLC
[5] = system: NCI-H460 lung
[6] = system: NCI-H522 lung
[7] = system: A549/ATCC NSCLC
[8] = system: 786-0 renal
[9] = system: COLO 205 colon
[10] = system: DU-145 prostate
[11] = system: K-562 leukemia
[12] = system: MALME-3M melanoma
[13] = system: MDA-MB-231 breast
[14] = system: RXF 393 renal
[15] = system: SF-268 CNS
[16] = system: SF-295 CNS
[17] = system: SF-539 CNS
[18] = system: UACC-257 melanoma
[19] = system: M14 melanoma
[20] = system: HOP-92 NSCLC

Measured: growth

C=C(C)[C@@H]1CC[C@]2(COCCCNCCCN)CC[C@]3(C)[C@H](CC[C@@H]4[C@@]5(C)CC[C@H](O)C(C)(C)[C@@H]5CC[C@]43C)[C@@H]12
active: [1] -64.7% | [2] 4.38% | [3] -90.2% | [4] -51.3% | [5] -77.3% | [6] -54.6% | [7] -48.7% | [8] -81.3% | [9] -65.9% | [10] -80.8% | [11] -9.9% | [12] -83.8% | [13] -86.3% | [14] -90.9% | [15] -57.9% | [16] -85.2% | [17] -96.2% | [18] -0.281% | [19] -90.3%

C=C(C)[C@@H]1CC[C@]2(C(=O)O)CC[C@]3(C)[C@H](CC[C@@H]4[C@@]5(C)C/C(=C/c6ccccn6)C(=O)C(C)(C)[C@@H]5CC[C@]43C)[C@@H]12
inactive: [1] 38.6% | [2] 39.9% | [3] 44.3% | [4] 36.3% | [5] 16.1% | [6] 24.1% | [7] 16.5% | [8] 51.1% | [9] 54.7% | [10] 45.5% | [11] 29.3% | [12] 72.5% | [13] 61.7% | [14] 62.1% | [15] 51.5% | [16] 34% | [17] 46.8% | [18] 46.5% | [19] 59%

O=C(Nc1ccc(N2CCOCC2)cc1)Nc1ccc2c(ccn2C(=O)c2cccc(F)c2)c1
inactive: [1] 66.7% | [2] 41.4% | [3] 92.5% | [4] 31.1% | [5] 38.8% | [6] 73.7% | [7] 59.5% | [8] 28.4% | [9] 82.1% | [10] 60.2% | [11] 77.3% | [12] 49.4% | [13] 60.1% | [15] 65.2% | [16] 32.5% | [17] 28.3% | [18] 61.2% | [19] 51.3%
active: [14] -0.178%

C[C@]12CC[C@H]3[C@@H](CC=C4C[C@@H](O)CC[C@@]43C)[C@@H]1CC[C@@H]2[C@](C)(O)CCc1cccnc1
inactive: [1] 52.5% | [3] 79.5% | [4] 61.3% | [5] 63.5% | [20] 66.8% | [6] 36.6% | [7] 70.1% | [8] 80.8% | [9] 70.8% | [10] 53.5% | [11] 26.4% | [12] 47% | [13] 77.2% | [14] 66.4% | [15] 70.7% | [16] 45% | [17] 66.2% | [18] 53.8% | [19] 85.6%

C#CCOc1ccccc1C(OC(=O)c1ccccc1)C(=O)NC(C)(C)C(C)(C)C (stereo not drawn)
inactive: [1] 82.4% | [3] 90.4% | [4] 88.4% | [5] 89.7% | [20] 71% | [6] 73.4% | [7] 74% | [8] 84.7% | [9] 85.1% | [10] 108% | [11] 78.3% | [12] 76.4% | [13] 80.8% | [14] 74.6% | [15] 93.5% | [16] 70.3% | [17] 102% | [18] 81.6% | [19] 89.4%

C#CCN(C)CCCOc1ccc(NCc2ccc(/C=C/C(=O)NO)cc2)cc1Cl
active: [1] -24% | [3] 9.85% | [4] 3.99% | [5] 4.27% | [20] -27.6% | [6] 2.32% | [7] -3.43% | [8] -2.14% | [9] -24.4% | [12] 4.84% | [14] -56.2% | [16] -65.5% | [17] -7.77% | [19] 0.456%
inactive: [10] 13.7% | [11] 15.3% | [13] 16.1% | [15] 12.9% | [18] 21%

N#Cc1cnc2ccc(-c3cnc4n[nH]nc4c3)cc2c1N1CCc2cc(F)c(Cl)cc21
active: [20] 4.22% | [6] -10.1% | [12] 1.37% | [14] -22.2% | [16] 2.19% | [17] 2.37%
inactive: [1] 14.4% | [3] 11.1% | [4] 11.8% | [5] 17.5% | [7] 11.2% | [8] 16.7% | [9] 37.8% | [10] 14.6% | [11] 28.1% | [13] 21.2% | [15] 16.7% | [18] 23.9% | [19] 21.2%

O=C(COc1ccc(/C=C2\C(=O)Nc3ccc(Cl)cc32)cc1)Nc1ccc(Cl)cc1
inactive: [1] 59.7% | [3] 74.3% | [4] 63.2% | [5] 23.7% | [20] 93.5% | [6] 45.3% | [7] 57% | [8] 68.3% | [9] 90.5% | [10] 53.7% | [11] 28.2% | [12] 81.2% | [13] 76.6% | [14] 75.4% | [15] 51.1% | [16] 59.2% | [17] 75.3% | [18] 82.5%
active: [19] 7.47%

COc1ccc([C@H]2C(=O)N(c3cc(OC)c(OC)c(OC)c3)[C@@H]2c2ccc(OC)c(O)c2)cc1
active: [5] 4.38% | [6] -49.2% | [8] 6.39% | [9] -76.1% | [11] 9.93% | [14] 6.67% | [17] -1.89% | [19] 4.54%
inactive: [1] 24.4% | [3] 43.3% | [4] 26.7% | [7] 21.6% | [10] 16.7% | [12] 67.8% | [13] 17.5% | [15] 29.1% | [16] 18.5% | [18] 58.1%

COc1ccc2sc(NC(=O)CCCCCCNC(=O)C(O)(O)C(F)(F)F)nc2c1
inactive: [8] 13.1% | [11] 11.2% | [12] 20.7% | [13] 20% | [18] 12.5% | [19] 13.4%
active: [1] 1.72% | [3] 4.96% | [4] -3.09% | [5] 7.12% | [20] -12.7% | [6] -42.7% | [7] 2.41% | [9] -69.9% | [10] 4.67% | [14] -47.6% | [15] -0.601% | [16] -37.1% | [17] 6.85%

CC(=C(c1ccc(OCCCN(C)C)cc1)c1ccc(OCCCN(C)C)cc1)c1ccc(Cl)cc1
inactive: [1] 84.8% | [3] 95.1% | [4] 99.5% | [5] 99.6% | [20] 77.9% | [6] 94.1% | [7] 79.8% | [8] 87.4% | [9] 96.6% | [10] 98% | [12] 85.8% | [13] 95.4% | [14] 80.6% | [15] 91.7% | [16] 95.2% | [17] 81.7% | [18] 100% | [19] 92.7%
active: [11] -13.5%

C(=N\Nc1nc(N/N=C/c2ccc3c(c2)OCO3)nc(N2CCCCC2)n1)/c1ccc2c(c1)OCO2
inactive: [1] 101% | [3] 98.5% | [4] 123% | [5] 90.6% | [20] 96% | [6] 91.9% | [7] 91.4% | [8] 86.6% | [9] 85.9% | [10] 99.8% | [11] 41.1% | [12] 120% | [13] 90.7% | [14] 79.7% | [15] 100% | [16] 77.8% | [17] 87.6% | [18] 108% | [19] 97.3%

COc1ccccc1N1CCN(C2=C(Cl)C(=O)c3ncccc3C2=O)CC1
inactive: [1] 56.3% | [3] 92.4% | [4] 93.4% | [5] 75% | [20] 135% | [7] 112% | [8] 107% | [9] 106% | [10] 48% | [12] 58.8% | [13] 86.4% | [14] 71% | [15] 87.6% | [16] 107% | [17] 95% | [18] 95% | [19] 88.1%
active: [6] 9.14% | [11] 9.05%

CC1(C)C=Cc2cc(/C(N)=N/C(N)=N/c3nc4ccccc4s3)ccc2O1
inactive: [1] 58.3% | [3] 93.8% | [5] 52.3% | [20] 94.2% | [6] 91.2% | [7] 67% | [8] 113% | [9] 102% | [10] 94.9% | [11] 57.6% | [12] 104% | [13] 77.5% | [14] 103% | [15] 93.2% | [16] 81.6% | [17] 97.3% | [18] 104% | [19] 103%
active: [4] 5.82%

CC/C(=C(/c1ccc(Cl)cc1)c1ccc(OCCN)cc1)c1ccccc1
inactive: [1] 96% | [3] 108% | [4] 116% | [5] 60.2% | [20] 103% | [6] 98.1% | [7] 86.2% | [8] 87.9% | [9] 18% | [10] 82.7% | [11] 19.7% | [12] 94.8% | [13] 86.6% | [14] 92.8% | [15] 103% | [16] 107% | [17] 98.6% | [18] 106% | [19] 88.7%

Cc1ccc(N2CCN(C3=C(Cl)C(=O)c4ncccc4C3=O)CC2)cc1
active: [11] 6.28%
inactive: [1] 35.6% | [3] 97.4% | [4] 73.1% | [5] 44.8% | [20] 84.4% | [6] 45.2% | [7] 91.3% | [8] 99.5% | [9] 75.3% | [10] 51.7% | [12] 52.8% | [13] 24.5% | [14] 12.5% | [15] 80.2% | [16] 97.5% | [17] 86.6% | [18] 29.6% | [19] 70.3%
